As a reminder, the AC50 is the concentration at which the activity in the assay is half-maximal.

The source made the active and inactive calls. Rule for the calls: active = hit-call score of the fitted dose curve at least 0.9, where 1 is the maximum; inactive = score below 0.9.

This is an account of results in PubChem BioAssay (EPA / NIEHS).

Read-out in experiment [1]: Monokine induced gamma interferon (MIG), CXCL9 (gene 4283)
Kind of experiment: BSK_3C_MIG: BioMAP Diversity Plus: 3C Assay for Monokine induced gamma interferon (MIG) Biomarker Activity (AID 2283021). Conditions: primary human endothelial cells (HUVEC); actives raise or lower the signal. A digest of the protocol: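 Endothelial primary cells (human umbilical vein) are dosed with test chemical in the 3C system. MIG levels are measured by ELISA at 24 h and fitted in both directions relative to DMSO.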

Experiment [2] in a line: BSK_3C_SRB: Viability Assessment in the BioMAP Diversity Plus: 3C Assay (AID 2283023).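 Note: fitted both ways against DMSO so a hit may be signal rise or drop.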 The settings on record: primary human endothelial cells (HUVEC). An outline of the steps: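 Overt cytotoxicity is gauged in parallel confluent HUVEC cultures by SRB total-protein staining at the time of biomarker measurement, 24 h after dosing. Gain or loss of signal is fitted versus DMSO.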

Read-out in experiment [3]: Matrix Metallopeptidase 1 (MMP1), MMP1 (gene 4312)
In words: BSK_BE3C_MMP1: BioMAP Diversity Plus: BE3C Assay for Matrix Metallopeptidase 1 (MMP1) Biomarker Activity (AID 2283024). The settings on record: primary human bronchial epithelial cells; actives raise or lower the signal. An outline of the steps: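 MMP1 signal, measured by ELISA after a 24 h chemical exposure of human primary bronchial epithelial cells, is analysed with bidirectional fitting using DMSO as negative control.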

Experiment [4] can be described thus: BSK_3C_Vis: BioMAP Diversity Plus: 3C Assay for Morphology Visualization (AID 2283025).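 Note: fitted both ways so gain or loss versus DMSO counts.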 Conditions: primary human endothelial cells (HUVEC). An outline of the steps: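 Morphology read by light microscopy serves as a background control for the multiplexed 3C assay in human umbilical vein endothelial cells, taken 24 h after dosing, with DMSO as the negative control and bidirectional curve fitting.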

Read-out in experiment [5]: Pselectin, SELP (gene 6403)
Kind of experiment: BSK_4H_Pselectin: BioMAP Diversity Plus: 4H Assay for Pselectin Biomarker Activity (AID 2283026). The settings on record: primary human endothelial cells (HUVEC); actives raise or lower the signal. A digest of the protocol:
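Endothelial primary cells (human umbilical vein) are dosed, incubated 24 h, and assayed for surface P-selectin by ELISA; responses in either direction are fitted relative to the DMSO negative control.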

A short description of experiment [6]: BSK_4H_SRB: Viability Assessment in the BioMAP Diversity Plus: 4H Assay (AID 2283027).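 For AC50: curves fitted both ways versus DMSO so AC50 may be loss or gain.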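 Note: cells exposed to compound for 24 h before staining.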 The settings on record: primary human endothelial cells (HUVEC). A digest of the protocol: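 HUVEC, 24 h post-dose; 10% TCA fix, 0.1% SRB stain, A560 nm. Total protein = overt cytotoxicity, parallel to biomarker read. Bidirectional fit vs DMSO baseline.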
Experiment [7] can be described thus: BSK_BE3C_SRB: Viability Assessment in the BioMAP Diversity Plus: BE3C Assay (AID 2283028).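 For AC50: fitted both ways so AC50 may mark signal gain or loss versus DMSO.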 Conditions: primary human bronchial epithelial cells. A digest of the protocol:
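SRB total-protein staining (0.1%, after TCA fixation) of chemically dosed human bronchial epithelial primary cells at 24 h; DMSO serves as the negative control for bidirectional curve fitting.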

Read-out in experiment [8]: Thrombomodulin, THBD (gene 7056)
Kind of experiment: BSK_3C_Thrombomodulin: BioMAP Diversity Plus: 3C Assay for Thrombomodulin Biomarker Activity (AID 2283029). The settings on record: primary human endothelial cells (HUVEC); actives raise or lower the signal. An outline of the steps: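 Endothelial cells from umbilical vein are dosed with test chemical and incubated 24 h. Thrombomodulin is then quantified by ELISA, with DMSO serving as negative control and activity baseline.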

Read-out in experiment [9]: Urokinase-type plasminogen activator receptor (uPAR), PLAUR (gene 5329)
Kind of experiment: BSK_4H_uPAR: BioMAP Diversity Plus: 4H Assay for Urokinase-type plasminogen activator receptor (uPAR) Biomarker Activity (AID 2283030). Conditions: primary human endothelial cells (HUVEC); actives raise or lower the signal. An outline of the steps: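 Endpoint derived via bidirectional curve fitting against DMSO baseline; readout was ELISA detection of uPAR on umbilical vein endothelial cells at 24 h post-treatment, with SRB-stained parallel cultures assessing cytotoxicity.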

Read-out in experiment [10]: Vascular endothelial growth factor receptor 2 (Homo sapiens) (UniProt P35968)
Kind of experiment: BSK_4H_VEGFRII: BioMAP Diversity Plus: 4H Assay for Vascular endothelial growth factor receptor 2 (VEGFR2) Biomarker Activity (AID 2283031). The settings on record: primary human endothelial cells (HUVEC); actives raise or lower the signal. A digest of the protocol:
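In this multiplexed HUVEC system, biomarker ELISA was performed after 24 h chemical exposure. Parallel SRB staining (TCA fixation, 560 nm) tracked cytotoxicity; DMSO served as baseline.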

Read-out in experiment [11]: Human Leukocyte Antigen - DR isotype (HLADR), HLA-DRA (gene 3122)
In words: BSK_BE3C_HLADR: BioMAP Diversity Plus: BE3C Assay for Human Leukocyte Antigen - DR isotype (HLADR) Biomarker Activity (AID 2283032). Conditions: primary human bronchial epithelial cells; actives raise or lower the signal. A digest of the protocol: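 Chemicals are dosed onto BE3C bronchial epithelial cultures of human origin and left 24 h. HLA-DR is then measured by ELISA, and the endpoint is fitted in both directions using DMSO as the activity baseline.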

Read-out in experiment [12]: Vascular cell adhesion molecule 1 (VCAM1), VCAM1 (gene 7412)
Kind of experiment: BSK_4H_VCAM1: BioMAP Diversity Plus: 4H Assay for Vascular cell adhesion molecule 1 (VCAM1) Biomarker Activity (AID 2283033).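 Note: cell-surface VCAM-1 protein measured by ELISA.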 Conditions: primary human endothelial cells (HUVEC); actives raise or lower the signal. An outline of the steps: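 Chemicals are added to primary human umbilical vein endothelial cells. After 24 h, VCAM-1 levels are measured by ELISA. Values come from bidirectional fitting referenced to DMSO.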

Read-out in experiment [13]: Interferon-gamma inducible Protein 10 (IP10), CXCL10 (gene 3627)
Kind of experiment: BSK_BE3C_IP10: BioMAP Diversity Plus: BE3C Assay for Interferon-gamma inducible Protein 10 (IP10) Biomarker Activity (AID 2283034). Conditions: primary human bronchial epithelial cells; actives raise or lower the signal. An outline of the steps:
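IP-10 quantified by ELISA serves as the endpoint. Cells: primary human bronchial epithelium, read 24 h after compound addition. Activity is derived by bidirectional fitting with DMSO as negative control.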

Read-out in experiment [14]: Monokine induced gamma interferon (MIG), CXCL9 (gene 4283)
In words: BSK_BE3C_MIG: BioMAP Diversity Plus: BE3C Assay for Monokine induced gamma interferon (MIG) Biomarker Activity (AID 2283035).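 Note: MIG protein measured by ELISA in BE3C cultures after 24 h of dosing.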 Conditions: primary human bronchial epithelial cells; actives raise or lower the signal. A digest of the protocol:
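Dose cells (human primary bronchial epithelial), incubate 24 h, quantify MIG by ELISA, then fit concentration–response in both directions relative to DMSO control.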

Read-out in experiment [15]: Transforming growth factor beta 1 (TGFb1), TGFB1 (gene 7040)
In words: BSK_BE3C_TGFb1: BioMAP Diversity Plus: BE3C Assay for Transforming growth factor beta 1 (TGFb1) Biomarker Activity (AID 2283036;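 note: TGF-b1 protein level measured by ELISA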). Conditions: primary human bronchial epithelial cells; actives raise or lower the signal. A digest of the protocol:
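Bronchial epithelial primary cells are treated with test chemical, then TGF-b1 is quantified by ELISA after 24 hours. Values derive from bidirectional fitting against DMSO, with cytotoxicity checked by SRB staining in parallel cultures.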

Read-out in experiment [16]: Plasminogen activator inhibitor-1 (PAI1), SERPINE1 (gene 5054)
Kind of experiment: BSK_BE3C_PAI1: BioMAP Diversity Plus: BE3C Assay for Plasminogen activator inhibitor-1 (PAI1) Biomarker Activity (AID 2283037). Conditions: primary human bronchial epithelial cells; actives raise or lower the signal. An outline of the steps: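 Values derive from bidirectional fitting against DMSO baseline of PAI-1 levels, measured by ELISA in human bronchial epithelial cells 24 h after compound addition.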

Read-out in experiment [17]: urokinase plasminogen activator (uPA), PLAU (gene 5328)
In words: BSK_BE3C_uPA: BioMAP Diversity Plus: BE3C Assay for urokinase plasminogen activator (uPA) Biomarker Activity (AID 2283038).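 Note: uPA protein level quantified by ELISA in cell cultures; uPA read one day after compound addition.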 Conditions: primary human bronchial epithelial cells; actives raise or lower the signal. An outline of the steps: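 Using confluent primary human lung bronchial epithelial cultures, we dosed chemicals, waited 24 h, then ran a uPA ELISA, fitting bidirectionally against DMSO.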

Read-out in experiment [18]: Urokinase-type plasminogen activator receptor (uPAR), PLAUR (gene 5329)
Kind of experiment: BSK_BE3C_uPAR: BioMAP Diversity Plus: BE3C Assay for Urokinase-type plasminogen activator receptor (uPAR) Biomarker Activity (AID 2283039).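 Note: uPAR protein level measured by ELISA on the cells; cells exposed to compound for one day before measurement.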 The settings on record: primary human bronchial epithelial cells; actives raise or lower the signal. An outline of the steps:
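Steps: dose human primary bronchial epithelial cells, incubate 24 h, measure uPAR by ELISA, then fit gain- or loss-of-signal response bidirectionally relative to DMSO.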

Read-out in experiment [19]: Interleukin-6 (IL6), IL6 (gene 3569)
Kind of experiment: BSK_CASM3C_IL6: BioMAP Diversity Plus: CASM3C Assay for Interleukin-6 (IL6) Biomarker Activity for (AID 2283040). The settings on record: primary human coronary artery smooth muscle cells; actives raise or lower the signal.

Read-out in experiment [20]: Tissue plasminogen activator (tPA), PLAT (gene 5327)
Kind of experiment: BSK_BE3C_tPA: BioMAP Diversity Plus: BE3C Assay for Tissue plasminogen activator (tPA) Biomarker Activity (AID 2283041).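 Note: tPA level quantified by ELISA one day after compound addition.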 Conditions: primary human bronchial epithelial cells; actives raise or lower the signal. An outline of the steps: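 Gain- or loss-of-signal in tPA, measured by ELISA, derived by bidirectional fitting against DMSO. Cells: human primary bronchial epithelial; read at 24 h after chemical dosing.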

As for `CS(=O)(=O)c1cc(C(F)(F)F)ccc1C(=O)c1cnoc1C1CC1`, the outcome in [1], in experiment [2], in experiment [3], in experiment [4], in [5] and in experiment [6] was inactive. The result in experiment [7], in experiment [8], in [9], in experiment [10], in experiment [11] and in experiment [12] was inactive. For the same molecule, the outcome in experiment [14], in experiment [15], in experiment [16], in experiment [17], in [18] and in experiment [19] was inactive. Also, the AC50 in experiment [13] is 4.13 µM (active).

Turning to `CCOP(=S)(OCC)Oc1nc(Cl)n(C(C)C)n1`, the outcome in experiment [1], in experiment [2], in experiment [3], in experiment [4], in [5] and in [6] was inactive. The outcome in [7], in [9], in [10], in [11], in [12] and in experiment [13] was inactive. Besides, the outcome in experiment [14], in experiment [15], in experiment [16], in experiment [17], in experiment [18] and in experiment [19] was inactive. For the same molecule, in experiment [8], the AC50 is 3.97 µM (active).

In the case of `COC(=O)N(C(=O)N1CO[C@@]2(C(=O)OC)Cc3cc(Cl)ccc3C2=N1)c1ccc(OC(F)(F)F)cc1`, the result in experiment [1], in [3], in [4], in experiment [8], in experiment [9] and in experiment [10] was inactive. Besides, the result in experiment [12], in [14], in [15], in [16], in experiment [17] and in [18] was inactive. The outcome in [19] was inactive. Also, the AC50 is 3.97 µM (active) in [2]; 5.19 µM (active) in experiment [5]; 7.13 µM (active) in experiment [6]; 5.81 µM (active) in experiment [7]; 13.8 µM (active) in [11]; 11 µM (active) in experiment [13].

Consider `CO/N=C(/C1=NOCCO1)c1ccccc1Oc1ncnc(Oc2ccccc2Cl)c1F`, for which the outcome in experiment [1], in experiment [3], in experiment [5], in experiment [7], in experiment [8] and in [10] was inactive. Moreover, the outcome in [12], in [13], in experiment [14], in experiment [15], in experiment [16] and in experiment [17] was inactive. In addition, the result in experiment [18], in [19] and in experiment [20] was inactive. For the same molecule, the AC50 in [2] was 13.4 µM (active); in experiment [4], 20 µM (active); in experiment [6] it was 8.6 µM (active); in [9], 15.5 µM (active); in [11] it was 11.1 µM (active).

`CC1(C)C(C(=O)OC(C#N)c2cccc(Oc3ccccc3)c2)C1(C)C` (stereo unspecified): the outcome in experiment [1], in [3], in experiment [6], in experiment [8], in [9] and in experiment [10] was inactive. In addition, the result in experiment [11], in experiment [12], in experiment [13], in [14], in experiment [15] and in [16] was inactive. The outcome in [17] and in experiment [18] was inactive. For the same molecule, the AC50 in experiment [2] was 10.1 µM (active); in [4], 39 µM (active); in experiment [5], 12.9 µM (active); in experiment [7], 6.87 µM (active); in experiment [19] it was 30.9 µM (active).

For `CC1(C)CCC(=Cc2ccc(Cl)cc2)C1(O)Cn1cncn1` (stereo unspecified), the outcome in experiment [1], in [2], in [3], in experiment [4], in [5] and in experiment [7] was inactive. In addition, the result in experiment [8], in experiment [9], in experiment [10], in experiment [11], in [12] and in experiment [13] was inactive. In addition, the outcome in experiment [14], in [15], in [16], in [17], in [18] and in [19] was inactive. Moreover, the outcome in [20] was inactive. In [6], the AC50 is 0.803 µM (active).
